Data on 8 molecules can be found in PubChem BioAssay (NCI).

Among the test systems are SK-MEL-2 melanoma; EKVX NSCLC; SN12C renal; TK-10 renal; ACHN renal; CAKI-1 renal; A498 renal; CCRF-CEM leukemia; MOLT-4 leukemia; SR leukemia; RPMI-8226 leukemia; OVCAR-8 ovarian; OVCAR-5 ovarian; OVCAR-4 ovarian; SK-OV-3 ovarian; IGROV1 ovarian; OVCAR-3 ovarian; HS 578T breast; NCI/ADR-RES ovarian.
What all share (assay): NCI-60 one-dose screen, 48 h (100 = growth as untreated, 0 = no growth, -100 = all killed)
Details in all cases: 10 µM unless noted

Molecules are shown by their SMILES. This is part of a sample that, as a whole, favours compounds with a hit. Of some 83,000 tested, about 20% had one in any assay.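 48-hour exposure, single concentration, 96-well plates; percent growth endpoint where 0 means no net growth. Active: below 10.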 Values without a mark were called inactive. Active and inactive are the calls of the source.

As to `CC1=C(C(=O)Nc2ccccc2)C(c2cccc(Cl)c2Cl)n2c(nc3ccccc32)N1` (stereo unspecified), the growth in the experiment on SK-MEL-2 melanoma is 75.2%; in the experiment on EKVX NSCLC it was 46.3%; in the experiment on SN12C renal, 53.4%; with TK-10 renal, 57.8%; in the experiment on ACHN renal, 42.5%; in the experiment on CAKI-1 renal it was 36.4%. For the same molecule, the growth was 35% with A498 renal; 29.8% with CCRF-CEM leukemia; 7.7% (active) in the experiment with MOLT-4 leukemia; 6.58% (active) in the experiment on SR leukemia; 37% in the experiment on RPMI-8226 leukemia; 66.6% with OVCAR-8 ovarian. Further, the growth is 82.8% with OVCAR-5 ovarian; 49.4% in the experiment with OVCAR-4 ovarian; 84.3% with SK-OV-3 ovarian; 54.9% with IGROV1 ovarian; 42.2% in the experiment with OVCAR-3 ovarian; 66% in the experiment with HS 578T breast. Also, the growth in the experiment with NCI/ADR-RES ovarian was 46.3%.
As to `COc1cc(CNC(=O)C[C@H](C)CCC=C(C)C)ccc1OCc1cn(-c2ccccc2F)nn1`, the growth was 78.6% with SK-MEL-2 melanoma; 78.3% in the experiment with EKVX NSCLC; 76.1% in the experiment on SN12C renal; 95.8% with TK-10 renal; 65.3% in the experiment with ACHN renal; 55.1% in the experiment with CAKI-1 renal. Moreover, the growth in the experiment on A498 renal was 103%; with CCRF-CEM leukemia, 97.3%; in the experiment on MOLT-4 leukemia it was 74.8%; in the experiment with SR leukemia it was 73.4%; in the experiment on RPMI-8226 leukemia it was 81.8%; in the experiment with OVCAR-8 ovarian, 66.5%. Further, the growth with OVCAR-5 ovarian was 94.9%; in the experiment with OVCAR-4 ovarian it was 71.4%; in the experiment on SK-OV-3 ovarian it was 43.6%; with IGROV1 ovarian, 81.9%; with OVCAR-3 ovarian it was 105%; in the experiment on HS 578T breast, 39.5%. Further, the growth in the experiment on NCI/ADR-RES ovarian is 54.8%.
Consider `COc1cc(/C=N/NC(=O)c2ccc(OCc3nc4ccc(C)cc4[nH]3)cc2)cc(OC)c1OC`, for which the growth is 68.1% in the experiment on SK-MEL-2 melanoma; 72.4% in the experiment with EKVX NSCLC; 56.4% with SN12C renal; 83.2% with TK-10 renal; 69.6% in the experiment on ACHN renal; 50.5% in the experiment on CAKI-1 renal. Besides, the growth in the experiment with A498 renal is 116%; in the experiment on CCRF-CEM leukemia it was 7.65% (active); in the experiment on MOLT-4 leukemia it was 4.5% (active); in the experiment with SR leukemia, 0.64% (active); in the experiment with RPMI-8226 leukemia, 7.31% (active); in the experiment with OVCAR-8 ovarian, -30.8% (active). The growth is 88% with OVCAR-5 ovarian; 71.9% with OVCAR-4 ovarian; 106% with SK-OV-3 ovarian; 50.5% with IGROV1 ovarian; 29.5% in the experiment with OVCAR-3 ovarian; 63.1% with HS 578T breast. Also, the growth in the experiment with NCI/ADR-RES ovarian was 91.6%.
Consider `Cn1cc(-c2cc(N)n3nc(-c4c[nH]c5ccccc45)cc3n2)c2cc(F)ccc21`, for which the growth in the experiment on SK-MEL-2 melanoma was 51.6%; in the experiment on EKVX NSCLC, 60.2%; with SN12C renal, 47.1%; in the experiment with TK-10 renal, 50.6%; in the experiment with ACHN renal it was 31.7%; in the experiment on CAKI-1 renal it was 77.5%. Further, the growth was 99% in the experiment on A498 renal; -0.0318% (active) with CCRF-CEM leukemia; 25.7% with MOLT-4 leukemia; 13.1% in the experiment with SR leukemia; 0.774% (active) in the experiment on RPMI-8226 leukemia; -43.2% (active) in the experiment with OVCAR-8 ovarian. The growth in the experiment on OVCAR-5 ovarian was 34.4%; in the experiment on OVCAR-4 ovarian it was 35.3%; with SK-OV-3 ovarian, 97.9%; with IGROV1 ovarian, 21.2%; in the experiment with OVCAR-3 ovarian it was 15.8%; in the experiment on HS 578T breast, 79.5%.
For the molecule `Nc1ccc(-c2ccc3ncnc(N4CCc5cc(F)c(Cl)cc54)c3c2)cn1`, the growth in the experiment with SK-MEL-2 melanoma is 29%; in the experiment with EKVX NSCLC it was -29.2% (active); with SN12C renal it was 19.2%; in the experiment on TK-10 renal, -7.15% (active); in the experiment on ACHN renal, 8.96% (active); in the experiment with CAKI-1 renal it was 5.25% (active). Further, the growth with A498 renal was -13.2% (active); in the experiment on CCRF-CEM leukemia, 10.6%; in the experiment on MOLT-4 leukemia, 1.81% (active); in the experiment with SR leukemia, 0.174% (active); in the experiment with RPMI-8226 leukemia, 6.22% (active); with OVCAR-8 ovarian, 42.5%. Further, the growth in the experiment with OVCAR-5 ovarian was 20.6%; in the experiment with OVCAR-4 ovarian, 34.6%; in the experiment with SK-OV-3 ovarian it was 1.92% (active); with IGROV1 ovarian it was -46% (active); in the experiment with OVCAR-3 ovarian, 4.61% (active); in the experiment on HS 578T breast, -15.8% (active). Besides, the growth in the experiment with NCI/ADR-RES ovarian was 30%.
Turning to `COc1ccc(N=Nc2c(N)nn3c(-c4cc5ccccc5oc4=O)ccnc23)cc1`, the growth is 39.3% in the experiment with SK-MEL-2 melanoma; 44.1% in the experiment with EKVX NSCLC; 24.1% with SN12C renal; 77.7% in the experiment on TK-10 renal; 3.84% (active) in the experiment on ACHN renal; 53.8% in the experiment with CAKI-1 renal. Besides, the growth with A498 renal is 138%; with CCRF-CEM leukemia it was 96.3%; with MOLT-4 leukemia, 104%; with SR leukemia, 21%; in the experiment with RPMI-8226 leukemia it was 72.8%; in the experiment on OVCAR-8 ovarian it was 38.8%. Moreover, the growth in the experiment on OVCAR-5 ovarian is 68.5%; in the experiment on OVCAR-4 ovarian it was 70.8%; with SK-OV-3 ovarian it was 57.8%; in the experiment on IGROV1 ovarian it was 29.4%; in the experiment on OVCAR-3 ovarian, 74.3%; in the experiment on HS 578T breast, 29.1%. The growth with NCI/ADR-RES ovarian is 22.1%.
Turning to `COc1ccc(N=Nc2c(N)nn3c(N)c(C#N)c(-c4ccccc4)nc23)cc1`, the growth is 97.6% in the experiment with SK-MEL-2 melanoma; 38.9% with EKVX NSCLC; 40.8% in the experiment on SN12C renal; 57.4% in the experiment on TK-10 renal; 25.7% in the experiment on ACHN renal; 15.9% in the experiment on CAKI-1 renal. Further, the growth in the experiment on A498 renal was 113%; in the experiment with CCRF-CEM leukemia it was 72.7%; in the experiment with MOLT-4 leukemia it was 72.8%; in the experiment with SR leukemia, 73.8%; in the experiment with RPMI-8226 leukemia it was 13.8%; in the experiment on OVCAR-8 ovarian, 8.3% (active). Besides, the growth in the experiment with OVCAR-5 ovarian is 72.8%; with OVCAR-4 ovarian, -13.4% (active); with SK-OV-3 ovarian it was 13.1%; in the experiment on IGROV1 ovarian it was 20.8%; in the experiment on OVCAR-3 ovarian, -6.99% (active); with HS 578T breast it was -0.615% (active). Besides, in the experiment on NCI/ADR-RES ovarian, the growth is 6.35% (active).
With `Cc1ccc(C2CC(c3ccc(NC(=S)Nc4ccccc4)cc3)=NN2c2ccc(S(N)(=O)=O)cc2)cc1` (stereo unspecified), the growth in the experiment with SK-MEL-2 melanoma was 13.4%; in the experiment on EKVX NSCLC it was 9.1% (active); in the experiment with SN12C renal, 28.3%; with TK-10 renal it was 21.6%; in the experiment with ACHN renal it was -33.2% (active); with CAKI-1 renal it was -10.6% (active). Further, the growth in the experiment on A498 renal was 76.4%; in the experiment with CCRF-CEM leukemia, 14.5%; in the experiment on MOLT-4 leukemia it was 25.8%; in the experiment on SR leukemia it was 17.8%; in the experiment on RPMI-8226 leukemia, 7.06% (active); with OVCAR-8 ovarian it was 26%. In addition, the growth was 16.2% in the experiment on OVCAR-5 ovarian; 27.1% with OVCAR-4 ovarian; 41.5% in the experiment with SK-OV-3 ovarian; 19.2% in the experiment with IGROV1 ovarian; 2.37% (active) in the experiment with OVCAR-3 ovarian; 31.7% in the experiment with HS 578T breast. Also, the growth in the experiment on NCI/ADR-RES ovarian was 7.5% (active).
